Records with an inconclusive call do not appear. The source made the active and inactive calls. Rule for the calls, unless noted: active = hit-call score of the fitted dose curve at least 0.9, where 1 is the maximum; inconclusive = response in the unintended direction; inactive = score below 0.9.

The target of one assay is Estrogen receptor (Homo sapiens) (UniProt P03372). Kind of assay: CCTE_Deisenroth_AIME_384WELL_LUC_Active: CCTE's 384-well Estrogen Receptor Transactivation Assay with AIME metabolic competence (ERTA luciferase; metabolism positive), Deisenroth Lab (AID 2284030). In a few lines: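 Test chemicals (10-point series, 0.002 - 200 uM) were preincubated 2 hours with alginate-immobilized phenobarbital/beta-naphthoflavone-induced male Sprague Dawley rat liver S9; conditioned medium then went onto VM7Luc4E2 breast cells for 24 hour. Luciferase gain-of-signal fitted relative to 17beta-estradiol.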
Estrogen receptor (Homo sapiens), sequence (P03372 whole entry, looked up): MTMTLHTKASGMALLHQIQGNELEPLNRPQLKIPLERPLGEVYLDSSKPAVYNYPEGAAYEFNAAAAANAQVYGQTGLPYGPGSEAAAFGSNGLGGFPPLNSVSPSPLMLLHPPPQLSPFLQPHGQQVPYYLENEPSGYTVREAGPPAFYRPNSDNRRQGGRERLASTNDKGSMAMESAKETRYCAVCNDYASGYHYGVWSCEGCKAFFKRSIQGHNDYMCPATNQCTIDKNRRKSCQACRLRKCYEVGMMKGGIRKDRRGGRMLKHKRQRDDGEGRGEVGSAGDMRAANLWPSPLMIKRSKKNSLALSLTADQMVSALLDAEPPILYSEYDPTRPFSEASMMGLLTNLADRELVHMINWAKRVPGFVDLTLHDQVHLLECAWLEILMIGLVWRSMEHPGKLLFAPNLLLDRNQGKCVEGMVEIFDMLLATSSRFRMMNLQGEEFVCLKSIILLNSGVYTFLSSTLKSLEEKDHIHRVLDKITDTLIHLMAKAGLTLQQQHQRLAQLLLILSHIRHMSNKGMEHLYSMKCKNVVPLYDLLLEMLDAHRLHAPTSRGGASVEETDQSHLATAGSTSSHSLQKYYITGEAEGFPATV
With `CC(CCO)CC(C)(C)C` (centres undefined), the compound was classed as inactive.

For `C1CCCNCC1`, the compound was called inactive.

For the compound `COc1ccc2[nH]cc(CCNC(C)=O)c2c1`, the compound was called inactive.

Take `CCC(C)COC(=O)CC(C)C` (centres undefined): the compound was classed as inactive.

As to `CC(C)C(=O)c1ccccc1`, the result was inactive.

Regarding `CCCCOCCOCCO`, the result was inactive.

`CC(=O)CC(=O)N(C)C`: the compound was called inactive.

Consider `CC(C)(C)C1CCC(O)CC1` (centres undefined), for which the result was inactive.

Usually AC50 stands for the concentration giving half of the maximal activity seen. Take `CC(=O)c1ccc2ccccc2c1`: the AC50 is 74.9 µM (active).

Regarding `Cc1cccc(O)c1`, the outcome was inactive.

In the case of `CC(C)N(c1ccccc1)C(C)C`, the compound was classed as inactive.

`CCCCCCCCCCCCN1CCOCC1`: the compound was called inactive.

Consider `CN(C)C(=O)Nc1ccccc1`, for which the compound was classed as inactive.

Turning to `CC(=O)Oc1c(C)c(C)c2c(c1C)CC[C@@](C)(CCC[C@H](C)CCC[C@H](C)CCCC(C)C)O2`, the result was inactive.

As for `NC(N)=S`, the compound was classed as inactive.

Regarding `c1ccc2scnc2c1`, the call was inactive.

As for `OC[C@H]1O[C@@H](O[C@H]2[C@H](O)[C@@H](O)[C@H](O)O[C@@H]2CO)[C@H](O)[C@@H](O)[C@H]1O`, the compound was classed as inactive.

As for `CC(=O)OC/C=C(C)/C=C/C=C(C)/C=C/C1=C(C)CCCC1(C)C`, the call was inactive.

For the compound `CC(=O)C1=C(C)[C@@H]2C[C@@]3(C1)[C@H](C)CC[C@H]3C2(C)C`, the AC50 was 0.000204 µM (active).

As to `C=C(C)C(N)=O`, the call was inactive.

Turning to `O=C(OCc1ccccc1)c1ccccc1O`, the call was inactive.

Tested on in another assay: not listed separately
Kind of assay: CCTE_Deisenroth_AIME_384WELL_CTox_Active: Cytotoxicity Assessment (CTOX) in CCTE's 384-well Estrogen Receptor Transactivation Assay with AIME metabolic competence (metabolism positive), Deisenroth Lab (AID 2284037).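 Note: chemicals first conditioned 2 h by alginate-bound induced rat liver S9 before cells; activity means signal loss indicating cell death.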 The procedure, abridged: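 VM7Luc4E2 breast cells received medium pre-incubated 2 h with chemical over alginate microspheres holding induced male Sprague Dawley rat liver S9; viability read 24 h later by protease-substrate fluorescence. Loss of signal, bidirectional fit, 0.002–200 uM.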
On to `CC(CCO)CC(C)(C)C` (centres undefined), for which the outcome was inactive.

Consider `C1CCCNCC1`, for which the compound was classed as inactive.

With `COc1ccc2[nH]cc(CCNC(C)=O)c2c1`, the compound was classed as inactive.

Regarding `CCC(C)COC(=O)CC(C)C` (centres undefined), the compound was classed as inactive.

Consider `CC(C)C(=O)c1ccccc1`, for which the result was inactive.

On to `CC(=O)CC(=O)N(C)C`, for which the result was inactive.

On to `CC(C)(C)C1CCC(O)CC1` (centres undefined), for which the outcome was inactive.

Take `CC(=O)c1ccc2ccccc2c1`: the result was inactive.

Regarding `Cc1cccc(O)c1`, the compound was called inactive.

Regarding `CC(C)N(c1ccccc1)C(C)C`, the result was inactive.

In the case of `CCCCCCCCCCCCN1CCOCC1`, the result was inactive.

Regarding `CC(=O)Oc1c(C)c(C)c2c(c1C)CC[C@@](C)(CCC[C@H](C)CCC[C@H](C)CCCC(C)C)O2`, the compound was called inactive.

As to `NC(N)=S`, the compound was called inactive.

In the case of `OC[C@H]1O[C@@H](O[C@H]2[C@H](O)[C@@H](O)[C@H](O)O[C@@H]2CO)[C@H](O)[C@@H](O)[C@H]1O`, the compound was classed as inactive.

Turning to `CC(=O)OC/C=C(C)/C=C/C=C(C)/C=C/C1=C(C)CCCC1(C)C`, the call was inactive.

As to `CC(=O)C1=C(C)[C@@H]2C[C@@]3(C1)[C@H](C)CC[C@H]3C2(C)C`, the outcome was inactive.

Turning to `C=C(C)C(N)=O`, the result was inactive.

For `O=C(OCc1ccccc1)c1ccccc1O`, the compound was classed as inactive.

The next assay concerns the target Estrogen receptor (Homo sapiens) (UniProt P03372). Kind of assay: CCTE_Deisenroth_AIME_384WELL_LUC_Inactive: CCTE's 384-well Estrogen Receptor Transactivation Assay without AIME metabolic competence (ERTA luciferase; metabolism negative), Deisenroth Lab (AID 2284038).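 Note: hits raise estrogen receptor luciferase signal so potencies reflect agonists.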 In a few lines:
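Metabolism-negative mode: AIME lids stamped in alginate-water, no hepatic S9. 2 h chemical incubation → medium onto VM7Luc4E2 ERTA, 24 h. Readout luciferase luminescence; gain-of-signal fit vs 17beta-estradiol. Conc. 0.002 - 200 uM.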
Consider `CC(CCO)CC(C)(C)C` (centres undefined), for which the compound was called inactive.

On to `C1CCCNCC1`, for which the outcome was inactive.

Take `COc1ccc2[nH]cc(CCNC(C)=O)c2c1`: the outcome was inactive.

For the compound `CCC(C)COC(=O)CC(C)C` (centres undefined), the outcome was inactive.

`CC(C)C(=O)c1ccccc1`: the compound was classed as inactive.

As to `CCCCOCCOCCO`, the result was inactive.

In the case of `CC(=O)CC(=O)N(C)C`, the outcome was inactive.

In the case of `CC(C)(C)C1CCC(O)CC1` (centres undefined), the outcome was inactive.

Turning to `CC(=O)c1ccc2ccccc2c1`, the result was inactive.

For `Cc1cccc(O)c1`, the compound was called inactive.

For the compound `CC(C)N(c1ccccc1)C(C)C`, the result was inactive.

Consider `CCCCCCCCCCCCN1CCOCC1`, for which the compound was classed as inactive.

Take `CN(C)C(=O)Nc1ccccc1`: the compound was classed as inactive.

As to `CC(=O)Oc1c(C)c(C)c2c(c1C)CC[C@@](C)(CCC[C@H](C)CCC[C@H](C)CCCC(C)C)O2`, the compound was classed as inactive.

Take `NC(N)=S`: the call was inactive.

Turning to `c1ccc2scnc2c1`, the compound was classed as inactive.

For `OC[C@H]1O[C@@H](O[C@H]2[C@H](O)[C@@H](O)[C@H](O)O[C@@H]2CO)[C@H](O)[C@@H](O)[C@H]1O`, the compound was called inactive.

For the compound `CC(=O)OC/C=C(C)/C=C/C=C(C)/C=C/C1=C(C)CCCC1(C)C`, the call was inactive.

With `CC(=O)C1=C(C)[C@@H]2C[C@@]3(C1)[C@H](C)CC[C@H]3C2(C)C`, the AC50 was 0.000263 µM (active).

Turning to `C=C(C)C(N)=O`, the outcome was inactive.

With `O=C(OCc1ccccc1)c1ccccc1O`, the AC50 is 46.4 µM (active).

Tested on in a further assay: not listed separately
Nature of the assay: CCTE_Deisenroth_AIME_384WELL_CTox_Inactive: Cytotoxicity Assessment (CTOX) in CCTE's 384-well Estrogen Receptor Transactivation Assay without AIME metabolic competence (metabolism negative), Deisenroth Lab (AID 2284039).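 Note: cell viability via live-cell protease substrate cleaved to fluorescent probe; cells exposed 24 h to medium preincubated 2 h with alginate-water beads without S9.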 In a few lines: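 Metabolism-negative arm: chemicals (10-point, 0.002 - 200 uM) preincubated 2 h with alginate-water lids, medium moved onto VM7Luc4E2 cells for 24 h. Fluorescent live-cell protease readout; bidirectional curve fit.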
Regarding `CC(CCO)CC(C)(C)C` (centres undefined), the outcome was inactive.

For the compound `C1CCCNCC1`, the call was inactive.

Take `CC(C)C(=O)c1ccccc1`: the call was inactive.

As for `CCCCOCCOCCO`, the compound was classed as inactive.

In the case of `CC(=O)CC(=O)N(C)C`, the call was inactive.

In the case of `Cc1cccc(O)c1`, the compound was called inactive.

Consider `CC(C)N(c1ccccc1)C(C)C`, for which the compound was called inactive.

On to `CCCCCCCCCCCCN1CCOCC1`, for which the outcome was inactive.

With `CN(C)C(=O)Nc1ccccc1`, the compound was called inactive.

Take `NC(N)=S`: the result was inactive.

Turning to `OC[C@H]1O[C@@H](O[C@H]2[C@H](O)[C@@H](O)[C@H](O)O[C@@H]2CO)[C@H](O)[C@@H](O)[C@H]1O`, the compound was called inactive.

On to `CC(=O)OC/C=C(C)/C=C/C=C(C)/C=C/C1=C(C)CCCC1(C)C`, for which the compound was classed as inactive.

With `C=C(C)C(N)=O`, the compound was classed as inactive.

A further assay addresses Estrogen receptor (Homo sapiens) (UniProt P03372). Kind of assay: CCTE_Deisenroth_AIME_384WELL_LUC_Shift: CCTE's 384-well Estrogen Receptor Transactivation Assay with AIME metabolic competence data shift (ERTA luciferase; difference in metabolism positive and negative), Deisenroth Lab (AID 2284041; active = hit-call score of the fitted dose curve at least 0.9, where 1 is the maximum; inactive = score below 0.9;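 note: shift is response with S9 minus without S9 so positive means metabolism raised ER signal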). The procedure, abridged: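 Here, parent compounds undergo 2 h phase I metabolism by PB/BNF-induced rat S9 before 24 h transactivation in VM7Luc4E2 cells; the curve models S9-positive minus S9-negative response over a 10-point series.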
As for `CC(CCO)CC(C)(C)C` (centres undefined), the outcome was inactive.

`C1CCCNCC1`: the result was inactive.

On to `COc1ccc2[nH]cc(CCNC(C)=O)c2c1`, for which the result was inactive.

Take `CCC(C)COC(=O)CC(C)C` (centres undefined): the outcome was inactive.

With `CC(C)C(=O)c1ccccc1`, the outcome was inactive.

On to `CCCCOCCOCCO`, for which the outcome was inactive.

In the case of `CC(=O)CC(=O)N(C)C`, the result was inactive.

As to `CC(C)(C)C1CCC(O)CC1` (centres undefined), the result was inactive.

With `CC(=O)c1ccc2ccccc2c1`, the result was inactive.

With `Cc1cccc(O)c1`, the outcome was inactive.

For the compound `CC(C)N(c1ccccc1)C(C)C`, the result was inactive.

Take `CCCCCCCCCCCCN1CCOCC1`: the outcome was inactive.

In the case of `CN(C)C(=O)Nc1ccccc1`, the outcome was inactive.

Consider `CC(=O)Oc1c(C)c(C)c2c(c1C)CC[C@@](C)(CCC[C@H](C)CCC[C@H](C)CCCC(C)C)O2`, for which the outcome was inactive.

On to `NC(N)=S`, for which the result was inactive.

Consider `c1ccc2scnc2c1`, for which the result was inactive.

Take `OC[C@H]1O[C@@H](O[C@H]2[C@H](O)[C@@H](O)[C@H](O)O[C@@H]2CO)[C@H](O)[C@@H](O)[C@H]1O`: the outcome was inactive.

Regarding `CC(=O)OC/C=C(C)/C=C/C=C(C)/C=C/C1=C(C)CCCC1(C)C`, the outcome was inactive.

As for `CC(=O)C1=C(C)[C@@H]2C[C@@]3(C1)[C@H](C)CC[C@H]3C2(C)C`, the AC50 was 0.000848 µM (active).

As for `C=C(C)C(N)=O`, the outcome was inactive.

In the case of `O=C(OCc1ccccc1)c1ccccc1O`, the AC50 is 37.2 µM (active).
